The source of these data is PubChem BioAssay AID1569 (National Center for Advancing Translational Sciences (NCATS), 2009).

SMILES strings stand for the structures. Inconclusive results are not listed. Unmarked numbers belong to inactive results. The source made the active and inactive calls. Calls follow the shape of the dose curve; as a rule, active = well fitted inhibition curve with a large enough effect; inconclusive = small, poorly fitted or top-dose-only effect, or effect the other way, or another doubt; inactive = no such curve, though single readings can be large or run the other way.
Potency is read from the fitted curve at half-maximal effect.

The nature of the assay: Confirmation Concentration-Response Assay for lipid storage modulators. Also: nearly all actives have a fitted effect of over 80% in size.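 As to activity change, negative = inhibition: -100% = full block of lipid deposition by 20 µM Triacsin C.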 As to conditions: Drosophila S3 cells, lipid droplet BODIPY/CellTracker ratio, 18-24 h; series mostly up to 46.1 µM; activity change, negative = inhibition: at the top concentration. Summed up:
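Cells at 5,000/well received compound as a titration plus oleic acid (added as 400 uM solution) and were incubated 18–24 h at 24 °C. BODIPY 493/503 lipid signal and CellTracker Red cell count were read by 488-nm laser-scanning cytometry. Activity was normalised to 20 uM Triacsin C.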
For `Cc1ccc(NC(=O)CN(C)C(=O)Cn2ncc(Cl)c(Cl)c2=O)cc1`, the Potency was 28.1 µM (active). In the case of `COc1cc(/C=N/NC(=O)c2ccc(CN3C(=O)c4cccc5cccc3c45)cc2)cc(OC)c1O`, the Potency is 4.99 µM (active). On to `Cc1cc(C(=O)O[C@H]2[C@H](C)NS(=O)(=O)[C@H]3C[C@@H]4C=C[C@]23O4)cc([N+](=O)[O-])c1`, for which the “activity change, negative = inhibition” value is 15%.

Take `CCNC(=O)NC1(C(=O)N2CCC(Cc3ccccc3)CC2)CCCCC1`: the “activity change, negative = inhibition” value is -11.1%. Regarding `CCOc1ccc(CCNC(=O)Cn2cccc2C(=O)c2ccccc2C)cc1OCC`, the Potency is 4.99 µM (active).

Regarding `CCOc1ccc(CCNC(=O)CN2CCN(Cc3ccccc3C)C2=O)cc1OCC`, the “activity change, negative = inhibition” value was -49.3%. As for `Cc1ccc(C(NC(=O)C2CCCCC2)c2c(O)ccc3ccccc23)cc1` (stereo not given), the Potency was 17.7 µM (active). Still for that read-out and setting: in the case of `CCOc1ccc2nc(NC(=O)CSc3nc(SC)ns3)sc2c1` it was 4.45 µM (active).

On to `O=C(Nc1cccc(F)c1)NC1(C(=O)N2CCC(O)CC2)CCCCC1`, for which the “activity change, negative = inhibition” value was 23.6%. The same measure, in the same setting: in the case of `COc1ccc(CCNC(=O)COc2ccc(S(=O)(=O)NCC(C)C)cc2Cl)cc1OC` it was -18%. Consider `COc1ccc(-c2cnc(SCC(=O)Nc3nc(C(C)(C)C)cs3)n2Cc2ccco2)cc1`, for which the Potency was 0.705 µM (active).

On to `Cc1ccc(C(=O)NC2CCCc3c2cnn3-c2ccc(F)cc2F)cn1` (stereo not given), for which the Potency is 3.97 µM (active).

`COc1ccc(CCNC(=O)CCc2ccc(S(=O)(=O)NC(C)C)cc2)cc1OC`: the “activity change, negative = inhibition” value was 26%. For `COc1ccc2c(c1)c1nnc(SCC(=O)N3C(C)CCCC3C)nc1n2C` (stereo not given), the Potency was 3.53 µM (active). On the same count and under the same terms, in the case of `c1ccc2c(c1)OCC(CNc1ncnc3sccc13)O2` (stereo not given) it was 0.996 µM (active).
